According to ChEMBL document CHEMBL4296182, “CO-ADD screening of NIH NCI Diversity Set V”:
For part of these data: Results with a measured potency or affinity are listed apart.

Assays:
[1] = system: Staphylococcus aureus; assay: Antibacterial activity against Staphylococcus aureus MRSA ATCC 43300 (CO-ADD:GP_020); MIC in CAMBH media using NBS plates, by Resazurin F(560/590); type: functional; conditions: Concentration 20 uM, ASSAY_TEST Inhibition of Bacterial Growth, detection method Resazurin, Fluorescence (ex560/em590), MEDIA CAMHB, plate type 384well, CORNING #3640, time 18 hr
[2] = system: Acinetobacter baumannii; assay: Antibacterial activity against Acinetobacter baumannii ATCC 19606 (CO-ADD:GN_034); MIC in CAMBH media using NBS plates, by Resazurin F(560/590); type: functional; conditions: Concentration 20 uM, ASSAY_TEST Inhibition of Bacterial Growth, detection method Resazurin, Fluorescence (ex560/em590), MEDIA CAMHB, plate type 384well, CORNING #3640, time 18 hr
[3] = system: Escherichia coli; assay: Antibacterial activity against Escherichia coli ATCC 25922 (CO-ADD:GN_001); MIC in CAMBH media using NBS plates, by Resazurin F(560/590); type: functional; conditions: Concentration 20 uM, ASSAY_TEST Inhibition of Bacterial Growth, detection method Resazurin, Fluorescence (ex560/em590), MEDIA CAMHB, plate type 384well, CORNING #3640, time 18 hr
[4] = system: Klebsiella pneumoniae; conditions: Concentration 20 uM; ASSAY_TEST Inhibition of Bacterial Growth; detection method Absorption (OD600); MEDIA CAMHB; plate type 384well; NBS; CORNING #3640; time 18 hr
[5] = system: Candida albicans; conditions: 20 µM
[6] = system: Cryptococcus neoformans; conditions: Concentration 20 uM; ASSAY_TEST Inhibition of Fungal Growth; detection method Resazurin; Absorption (OD600-OD570); plate type 384well; NBS; CORNING #3640

| Compound | Inhibition [1] | Inhibition [2] | Inhibition [3] | Inhibition [4] | Inhibition [5] | Inhibition [6] |
| --- | --- | --- | --- | --- | --- | --- |
| N#Cc1nnn2c1nc(N)c1c(Cl)cccc12 | 11.84% | 9.93% | 2.46% | 14.13% | 1.33% | -4.78% |
| Cc1cccc(N2CCN(CC(O)COc3ccccc3Cl)CC2)c1 (stereo not given) | 6.25% | 7.51% | 7.94% | 12.03% | -0.3% | -18.69% |
| CCOC(=O)N1CCN(Cc2c(O)ccc3ccccc23)CC1 | 1.46% | -8.59% | 8.73% | 12.37% | 3.24% | -5.96% |
| CNc1ccc(/N=N/c2cc[n+]([O-])cc2C)cc1C | -1.07% | -11.34% | 7.82% | 8.63% | -0.41% | -28.56% |
| C=CCc1ccccc1OCC(=O)O | 3.16% | -9.95% | 10.02% | 15.59% | 5.01% | 1.51% |
| Cc1ccc(/C=C2\CCOC2=O)cc1 | 9.11% | -13.71% | 3.05% | 29.06% | 11.6% | 1.19% |
| CCC(CNc1cc(OC)cc2cccnc12)NC1CCCCC1 (stereo not given) | 4.02% | 11.06% | 4.95% | 14.97% | -0.36% | -7.8% |
| O=C(Nc1ccc(Oc2ccc(NC(=O)Nc3ccccc3Cl)cc2)cc1)Nc1ccccc1Cl | 19.6% | -10.42% | 14.43% | 12.03% | 16% | 6.13% |
| O=C1OCC/C1=C\c1ccc(O)cc1 | -0.41% | -7.68% | 4.86% | 11.2% | 3.18% | 0.19% |
| O=C(O)CCN1c2ccccc2Sc2ccccc21 | 8.2% | -9.93% | 16.66% | 14.48% | 16.7% | -15.83% |
| C#CCOCC1CN(c2ccccc2)C(=O)O1 (stereo not given) | -1.12% | 12.08% | 6.4% | 9.96% | 6.35% | -15.19% |
| O=C(O)CCC1(c2ccccc2)NC(=O)NC1=O (stereo not given) | 11.61% | -12.39% | 7.41% | 2.37% | -1.18% | -9.46% |
| COc1ccc(Cc2nnc(SC)n2-c2ccc(F)cc2)cc1OC | 7.78% | -2.89% | 10.28% | 14.43% | 2.19% | -3.12% |
| CCOC(=O)/C(C#N)=C\c1c[nH]c2ccccc12 | -10.31% | -2.58% | -10.08% | 2.71% | 3.53% | 2.4% |
| C=CCN=C(NC#N)SC | -6.06% | -0.66% | -1.07% | 5.62% | -0.02% | 0.87% |
| O=C(c1ccccc1)c1ccc(-c2ccc(O)cc2)cc1 | -4.49% | -14.62% | 8.24% | 15.69% | 6.54% | -10.56% |
| CN(C)/C=N/c1ccc(Cl)c(Cl)c1 | 2.81% | 14.75% | -10.37% | 19.84% | 8.37% | -5.94% |
| CCN(c1ccccc1)c1nc(Cl)nc2c1cnn2C | 9.86% | 12.26% | 4.23% | 13.76% | 2.54% | -8.45% |
| CCCSc1nc2c(c(=O)n(C)c(=O)n2C)n1C | 3.15% | -8.65% | 0.8% | 7.42% | 2.63% | -7.02% |
| Cc1cc(OCCCCOc2ccc(C#N)cc2)ccc1[N+](=O)[O-] | 20.1% | 6.74% | 2.94% | 7.99% | 7.31% | -12.2% |
| O=C1C(CO)C(CO)C(CO)C1CO (stereo not given) | 12.78% | -16.04% | 12.18% | 2.22% | -0.61% | -11.22% |
| N=C(N)NS(=O)(=O)c1ccc(/N=C2/C(=O)Nc3ccccc32)cc1 | 10.79% | 2.06% | 11.61% | 5.69% | -0.17% | -10.75% |
| NC(=O)NC(=O)c1nccnc1C(=O)O | 4.42% | -16.67% | 10.6% | 1.89% | 0.76% | -7.91% |
| COC(=O)c1c[n+]([O-])ccc1OC | -9.06% | -1.68% | -4.59% | 7.09% | -2.55% | -2.93% |
| c1ccc2c(c1)cnc1ccccc12 [PHENANTHRIDINE] | 1.61% | -6.38% | 4.54% | 11.56% | 4.34% | -7.16% |
